Laboratory results published in PubChem BioAssay AID1159580 (chemical genetic matrix, 2015).
Among all 5,500 compounds or so, about 2,000 (36%) were called active. Inconclusive results (about 18%) are left out. Cut-off read from the data, not from the text of the source: active = normalized growth mostly below about 0.91 (no sharp cut-off); inconclusive = no clear call, values can overlap the other calls; inactive = mostly above about 0.92. The list shows a part of the results.

Assay: chemical genetic growth profiling, strain panel (AID 1159580);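 note: tested at 20 µM; growth read once vehicle control cultures reached saturation at 30 °C; 1 = growth at the plate median or of vehicle wells; lower values mean less growth of the strain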
Details: growth OD

Measured: normalized growth

COc1cc2occ(-c3ccccc3)c(=O)c2c(OC)c1C
inactive: S. cerevisiae deletion strains, locus YJR043C, strain POL32, active compounds read low 0.937 | S. cerevisiae deletion strains, locus YJR075W, strain HOC1, active compounds read low 0.908 | S. cerevisiae deletion strains, locus YKL009W, strain mrt4, active compounds read low 0.941 | S. cerevisiae deletion strains, locus YKL068W, active compounds read low 0.965 | S. cerevisiae deletion strains, locus YKL085W, strain MDH1 (second series), active compounds read low 0.952 | S. cerevisiae deletion strains, locus YKL085W, strain MDH1, active compounds read low 0.952 | S. cerevisiae deletion strains, locus YKL160W, strain elf1, active compounds read low 0.969 | S. cerevisiae deletion strains, locus YKL190W, strain CNB1, active compounds read low 0.961 | S. cerevisiae deletion strains, locus YKR026C, strain gcn3, active compounds read low 0.973 | S. cerevisiae deletion strains, locus YKR091W, strain srl3, active compounds read low 0.976 | S. cerevisiae deletion strains, locus YLL001W, strain dnm1, active compounds read low 0.98 | S. cerevisiae deletion strains, locus YLL026W, active compounds read low 0.971 | S. cerevisiae deletion strains, locus YLL041C, strain sdh2, active compounds read low 0.976 | S. cerevisiae deletion strains, locus YLR027C, strain aat2, active compounds read low 0.979 | S. cerevisiae deletion strains, locus YLR039C, strain RIC1, active compounds read low 0.763 | S. cerevisiae deletion strains, locus YLR058C, strain SHM2, active compounds read low 0.951 | S. cerevisiae deletion strains, locus YLR102C, strain apc9, active compounds read low 0.96 | S. cerevisiae deletion strains, locus YLR221C, strain rsa3, active compounds read low 0.979 | S. cerevisiae deletion strains, locus YLR258W, strain gsy2, active compounds read low 0.97 | S. cerevisiae deletion strains, locus YLR262C, strain YPT6, active compounds read low 0.725 | S. cerevisiae deletion strains, locus YLR320W, strain mms22, active compounds read low 0.902 | S. cerevisiae deletion strains, locus YLR330W, strain CHS5, active compounds read low 0.957 | S. cerevisiae deletion strains, locus YLR342W, strain FKS1, active compounds read low 0.968 | S. cerevisiae deletion strains, locus YLR357W, strain rsc2, active compounds read low 0.97 | S. cerevisiae deletion strains, locus YLR370C, strain arc18, active compounds read low 0.962 | S. cerevisiae deletion strains, locus YLR371W, strain rom2, active compounds read low 0.923 | S. cerevisiae deletion strains, locus YLR384C, strain iki3, active compounds read low 0.976 | S. cerevisiae deletion strains, locus YML016C, strain PPZ1, active compounds read low 0.956 | S. cerevisiae deletion strains, locus YML120C, strain ndi1, active compounds read low 0.951 | S. cerevisiae deletion strains, locus YML124C, strain tub3, active compounds read low 0.942 | S. cerevisiae deletion strains, locus YMR058W, strain fet3, active compounds read low 0.97 | S. cerevisiae deletion strains, locus YMR078C, strain ctf18, active compounds read low 0.927 | S. cerevisiae deletion strains, locus YMR125W, strain sto1, active compounds read low 1 | S. cerevisiae deletion strains, locus YMR129W, active compounds read low 0.981 | S. cerevisiae deletion strains, locus YMR205C, strain PFK2, active compounds read low 0.932 | S. cerevisiae deletion strains, locus YMR231W, strain pep5, active compounds read low 0.998 | S. cerevisiae deletion strains, locus YMR263W, strain SAP30, active compounds read low 0.926 | S. cerevisiae deletion strains, locus YMR307W, strain GAS1, active compounds read low 0.665 | S. cerevisiae deletion strains, locus YNL067W, strain RPL9B, active compounds read low 0.95 | S. cerevisiae deletion strains, locus YNL128W, strain TEP1, active compounds read low 0.963 | S. cerevisiae deletion strains, locus YNL153C, strain GIM3, active compounds read low 0.991 | S. cerevisiae deletion strains, locus YNL209W, strain ssb2, active compounds read low 0.988 | S. cerevisiae deletion strains, locus YNL233W, strain BNI4, active compounds read low 0.908 | S. cerevisiae deletion strains, locus YNL248C, strain rpa49, active compounds read low 0.98 | S. cerevisiae deletion strains, locus YNL250W, strain rad50, active compounds read low 0.956 | S. cerevisiae deletion strains, locus YNL271C, strain bni1, active compounds read low 0.937 | S. cerevisiae deletion strains, locus YNL298W, strain CLA4, active compounds read low 0.946 | S. cerevisiae deletion strains, locus YNL322C, strain KRE1 (second series), active compounds read low 0.991 | S. cerevisiae deletion strains, locus YNL322C, strain KRE1, active compounds read low 0.965 | S. cerevisiae deletion strains, locus YNR049C, strain mso1, active compounds read low 0.985 | S. cerevisiae deletion strains, locus YNR052C, strain pop2, active compounds read low 0.933 | S. cerevisiae deletion strains, locus YOL006C, strain TOP1, active compounds read low 0.787 | S. cerevisiae deletion strains, locus YOL012C, strain htz1 0.865 | S. cerevisiae deletion strains, locus YOR001W, strain rrp6, active compounds read low 1 | S. cerevisiae deletion strains, locus YOR061W, strain CKA2, active compounds read low 0.96 | S. cerevisiae deletion strains, locus YOR069W, strain VPS5, active compounds read low 0.968 | S. cerevisiae deletion strains, locus YOR070C, strain gyp1, active compounds read low 0.982 | S. cerevisiae deletion strains, locus YOR080W, strain dia2, active compounds read low 1 | S. cerevisiae deletion strains, locus YOR083W, strain WHI5, active compounds read low 0.965 | S. cerevisiae deletion strains, locus YOR106W, strain vam3, active compounds read low 0.953 | S. cerevisiae deletion strains, locus YOR136W, strain idh2, active compounds read low 0.952 | S. cerevisiae deletion strains, locus YOR144C, strain elg1, active compounds read low 0.946 | S. cerevisiae deletion strains, locus YOR265W, strain rbl2, active compounds read low 0.962 | S. cerevisiae deletion strains, locus YOR270C, strain vph1, active compounds read low 0.801 | S. cerevisiae deletion strains, locus YOR290C, strain snf2, active compounds read low 0.919 | S. cerevisiae deletion strains, locus YOR316C, strain cot1, active compounds read low 0.937 | S. cerevisiae deletion strains, locus YPL051W, strain arl3, active compounds read low 0.942 | S. cerevisiae deletion strains, locus YPL055C, strain LGE1, active compounds read low 0.888 | S. cerevisiae deletion strains, locus YPL078C, strain atp4, active compounds read low 0.956 | S. cerevisiae deletion strains, locus YPL106C, strain sse1, active compounds read low 0.993 | S. cerevisiae deletion strains, locus YPL240C, strain hsp82, active compounds read low 0.969 | S. cerevisiae deletion strains, locus YPL241C, strain CIN2, active compounds read low 0.959 | S. cerevisiae deletion strains, locus YPR119W, strain clb2, active compounds read low 0.959 | S. cerevisiae deletion strains, locus YPR141C, strain kar3, active compounds read low 0.944 | S. cerevisiae deletion strains, locus YPR163C, strain tif3, active compounds read low 0.937 | S. cerevisiae deletion strains, locus YPR167C, strain met16, active compounds read low 0.942 | S. cerevisiae deletion strains, strain wtn01, active compounds read low 0.916 | S. cerevisiae strains, strain wild type, active compounds read low 0.928
active: S. cerevisiae deletion strains, locus YKR001C, strain vps1, active compounds read low 0.855 | S. cerevisiae deletion strains, locus YLR262C, strain YPT6 (second series), active compounds read low 0.766 | S. cerevisiae deletion strains, locus YLR268W, strain sec22, active compounds read low 0.873 | S. cerevisiae deletion strains, locus YLR342W, strain FKS1 (second series), active compounds read low 0.714 | S. cerevisiae deletion strains, locus YLR418C, strain cdc73, active compounds read low 0.788 | S. cerevisiae deletion strains, locus YML032C, strain rad52, active compounds read low 0.898 | S. cerevisiae deletion strains, locus YMR223W, strain ubp8, active compounds read low 0.885 | S. cerevisiae deletion strains, locus YNL071W, strain lat1, active compounds read low 0.819 | S. cerevisiae deletion strains, locus YNL307C, strain MCK1, active compounds read low 0.664 | S. cerevisiae deletion strains, locus YOL147C, strain pex11, active compounds read low 0.923 | S. cerevisiae deletion strains, locus YOR184W, strain ser1, active compounds read low 0.742
